Measurements reported in PubChem BioAssay AID1851 (National Center for Advancing Translational Sciences (NCATS), 2009).
Values joined by “and” are separate entries in the source; they are usually repeats but may differ in a detail not shown here. Equal values may be shown once. About 5,800 (36%) of roughly 16,000 compounds were called active. About 23% were inconclusive and are not listed. This is one part of the list. Values without a mark were called inactive. Calls follow the shape of the dose curve; as a rule, active = well fitted curve in the direction sought with a large enough effect; inconclusive = small, poorly fitted or top-dose-only effect, or effect the other way; inactive = no such curve, though single readings can be large or run the other way.

Biological target: Cytochrome P450 2C19 (Homo sapiens) (UniProt P33261)
Assay: Cytochrome panel assay with activity outcomes
Conditions: recombinant CYP, pro-luciferin dealkylation, luminescence, p450-cyp2c19; series mostly up to 57.1 µM; activity, negative = inhibition: at the top concentration
% is scaled to controls: 0 for no effect and ±100 for the full control effect.

Sequence of Cytochrome P450 2C19 (Homo sapiens) (P33261 whole entry, looked up): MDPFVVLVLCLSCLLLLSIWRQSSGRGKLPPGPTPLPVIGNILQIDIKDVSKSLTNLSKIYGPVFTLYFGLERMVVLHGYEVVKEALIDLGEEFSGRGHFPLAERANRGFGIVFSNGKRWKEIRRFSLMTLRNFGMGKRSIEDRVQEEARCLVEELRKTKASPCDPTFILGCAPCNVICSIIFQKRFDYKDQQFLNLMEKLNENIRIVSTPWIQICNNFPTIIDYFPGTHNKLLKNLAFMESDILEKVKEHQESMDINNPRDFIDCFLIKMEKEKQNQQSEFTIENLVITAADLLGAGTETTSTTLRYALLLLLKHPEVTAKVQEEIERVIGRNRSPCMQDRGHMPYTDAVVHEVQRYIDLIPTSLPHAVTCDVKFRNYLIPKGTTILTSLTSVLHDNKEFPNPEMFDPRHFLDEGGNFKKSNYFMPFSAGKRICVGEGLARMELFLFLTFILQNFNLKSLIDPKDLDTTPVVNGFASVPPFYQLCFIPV

Structure (SMILES) | activity, negative = inhibition | AC50
N#C/C(=C\Nc1ccccn1)C(=O)C1CC1 | -23.3% [at 11.4 µM] | 
Clc1ccccc1-c1nc(Nc2ccncc2)c2ccccc2n1 |  | 5.01 µM (active)
CCCCCCCCCCCCCCCCCCc1ccc(C(=O)/C=C\C(=O)O)cc1 | -4.95% | 
CCN1C(=O)[C@H]2[C@H]3[C@H](O)[C@H](O)C/C(=N/O[C@@H](C)c4cc(-c5c(C)cc(C)cc5C)no4)[C@@H]3CC[C@@H]2C1=O | -26.1% [at 11.4 µM] | 
CN(C)Cc1ccccc1-c1nc(N(C)Cc2ccco2)c2ccccc2n1 | -26.2% | 
CCCCCOC(=O)CSc1nnc(-c2ccccc2)c(=O)[nH]1 |  | 8.91 µM (active)
CC(C)[C@H](Sc1nc(N)nc2nc[nH]c12)C(=O)O | 22.9% [at 11.4 µM] | 
O=C(O)C(Cl)(c1ccccc1)c1ccccc1 | -2.62% [at 11.4 µM] | 
C[C@@H](C(=O)Nc1ccc2ccccc2c1)[C@H]1C[C@]1(C)[C@H](NC(=O)OCc1ccccc1)c1ccccc1 |  | 1 µM (active)
CC(C)CC(=O)N1CCN(Cc2cccc(F)c2)CC1 |  | 3.55 µM (active)
CCOC(=O)C1CCCN(S(=O)(=O)c2ccccc2)C1 (centres undefined) |  | 4.47 µM (active)
CCOc1ccc(NC(=O)C(=O)NCC2CCCN2CC)cc1 (centres undefined) | 34.5% | 
O=C(O)c1cccc(C(=O)O)c1S(=O)Cc1ccccc1 (centres undefined) | 41.5% [at 11.4 µM] | 
CCN1CCC[C@H]1CNC(=O)c1cc(S(N)(=O)=O)ccc1OC | -6.49% | 
CC(C)NC(=O)CSc1nnc(C2CC2)n1-c1ccccc1 | 20.4% | 
Cc1cc(O)c(C(C)C)cc1CN1CCCCC1 | 32.6% [at 11.4 µM] | 
COc1ccc2[nH]cc(CCNc3ccnc(-c4cccnc4)n3)c2c1 |  | 1 µM (active)
COc1ccccc1CNc1ccnc(-c2c(C)noc2C)n1 |  | 1 µM (active)
COc1ccccc1-c1ccc2ncnc(NCCNC(C)=O)c2c1 | -43% | 
CO[C@@H]1/C=C\O[C@@]2(C)Oc3c(C)c(O)c4c(c3C2=O)C(=N[C@H]2CC[C@H](O)O[C@@H]2C)C=C(NC(=O)/C(C)=C\C(=O)[C@@H]2C[C@@H]2[C@@H](O)[C@H](C)[C@@H](O)[C@H](C)[C@H](OC(C)=O)[C@@H]1C)C4=O |  | 2.51 µM (active)
COc1cccc(NS(=O)(=O)c2ccc3[nH]cc(C(=O)NCCN4CCOCC4)c(=O)c3c2)c1 |  | 22.4 µM (active)
O=c1cc(-c2ccccc2)[nH]n1-c1ccc([N+](=O)[O-])cc1 |  | 8.91 µM (active)
C[C@@H](c1ccccc1)N1C(=O)[C@H]2[C@@H]3[C@H](O)[C@H](O)CC(=O)[C@H]3CC[C@H]2C1=O | 13.8% [at 11.4 µM] and 0.79% [at 11.4 µM] | 
COc1ccc(N2CCN(S(=O)(=O)c3ccc4c(c3)CCCC4)CC2)c([N+](=O)[O-])c1 |  | 2 µM (active)

Structure (SMILES) | activity, negative = inhibition | AC50
CNc1nc(-c2ccccc2CN(C)C)nc2ccccc12 | -18.6% | 
CN1CCN(c2ncc3nc(-c4cccs4)c(=O)n(C[C@H]4CCCO4)c3n2)CC1 | -16.1% | 
NC(=S)SCCC(=O)O | -6.93% [at 11.4 µM] | 
O=S(=O)(Nc1nc(-c2sccc2Cl)cs1)c1cc(Cl)ccc1Cl |  | 0.2 µM (active)
Cc1c(OCC(F)(F)F)ccnc1CSc1nc2ccccc2[nH]1 |  | 1.58 µM (active)
O=C(CN1CCN(S(=O)(=O)c2ccccc2)CC1)NC(=O)NCc1ccccc1 | -24% | 
O=C1C2=C(NC(=S)NC2c2ccc(Cl)cc2)NC(c2ccc(Cl)cc2)N1c1ccc(Cl)cc1 (centres undefined) |  | 2.24 µM (active)
CC(C)(C(=O)c1cccnc1)c1cccnc1 | -11.6% [at 25.6 µM] | 
N[C@H](C(=O)O)[C@@H]1[C@@H](C(=O)O)C1(F)F | -41.1% | 
c1ccc2c3c([nH]c2c1)[C@@H]1[C@H]2CC[C@H]([C@H]4CCCN[C@H]42)N1CC3 | 1.6% [at 25.6 µM] | 
Cn1c(=O)c(-c2ccc(Cl)cc2)nc2cncnc21 | -17.1% | 
COc1ccc(C(=O)Nc2ccc(OCC(F)(F)C(F)F)c(C(F)(F)F)c2)cc1OC |  | 14.1 µM (active)
O=C(Cc1ccccc1[N+](=O)[O-])NCc1ccccc1Cl |  | 31.6 µM (active)
C[C@H](O/N=C1/[C@H]2O[C@@H]2[C@@H](O)[C@H]2[C@H]1CCn1c(=O)n(-c3ccccc3)c(=O)n12)c1cn([C@H](CO)Cc2ccccc2)nn1 | 20% [at 11.4 µM] and 36.7% [at 11.4 µM] | 
CCC(CC)C(=O)Nc1cccc(/C(C)=N/NC(=O)c2c(Br)cnn2C)c1 | 12.7% | 
COc1ccc(Cc2c(N)nc(N)nc2N)cc1 | 5.91% | 
CCCc1cc(=O)oc2cc(OCc3cc(OC)c(OC)c(OC)c3)c(Cl)cc12 | 4.84% | 
CS(=O)(=O)Nc1cccc(-c2cncnc2Nc2ccccc2)c1 | -23.9% | 
Cc1onc(-c2c(Cl)cccc2Cl)c1C(=O)N1CCc2ccccc2C1 |  | 2.82 µM (active)
COc1ccc(CNC(=O)c2csc(Cc3ccc(OC)cc3)n2)cc1 |  | 8.91 µM (active)
O=C(Nc1ccc(Cl)cc1)NC1CCCCC1 |  | 8.91 µM (active)
COc1cc(NC(=S)Nc2ccc(S(=O)(=O)N3CCOCC3)cc2)cc(OC)c1OC |  | 10 µM (active)
CN(C)CCC=C1c2ccccc2CCc2ccccc21 | -32.5% | 
COCCn1c(=O)cnc2cnc(Nc3cccc(OC)c3)nc21 | -17.7% | 

Structure (SMILES) | activity, negative = inhibition | AC50
CN(Cc1ccco1)c1ncncc1-c1cccnc1 |  | 10 µM (active)
COc1cc(OC)cc(C(=O)NC(=S)Nc2ccc(Cl)c(C(=O)O)c2)c1 | -28.3% | 
O=C(Cc1ccccc1)Nc1nc2ccc(Cl)cc2c2nc(-c3ccco3)nn12 |  | 1.58 µM (active)
Cc1cc(C(C)(C)C)c(OCCCN2CCOCC2)c(C(C)(C)C)c1 | -2.67% [at 11.4 µM] | 
Cc1nc2ccc3nc(NC(=O)c4ccc(S(=O)(=O)N5CCOCC5)cc4)sc3c2s1 | -28.8% | 
Cc1ccccc1C(=O)N1CCN(c2ccc([N+](=O)[O-])c(NCc3ccco3)c2)CC1 |  | 3.16 µM (active)
O=C1[C@H]2[C@H]3[C@H](O)[C@H](O)C/C(=N/OC[C@@H](O)COCc4ccco4)[C@H]3CC[C@@H]2C(=O)N1Cc1ccc2c(c1)OCO2 | 4.07% [at 11.4 µM] | 
S=C(Nc1ccc2cn[nH]c2c1)Nc1ccc2cn[nH]c2c1 |  | 1 µM (active)
CCOc1ccc(N2C(=O)C3C4C=CC(CC4)C3C2=O)c([N+](=O)[O-])c1 (centres undefined) |  | 3.98 µM (active)
Cc1ccc(S(=O)(=O)N[C@@H](CCc2ccccc2)CC(=O)C(C)(C)C)cc1 |  | 1.58 µM (active)
Cc1ccccc1-c1nccc(NCCN2CCOCC2)n1 |  | 10 µM (active)
S[C@@H]1CCCN(Cc2ccccc2)C1 |  | 3.16 µM (active)
O=C(NCc1cccs1)C1CCN(S(=O)(=O)c2cccc3nsnc23)CC1 | -20.4% | 
COc1ccc(NC(=O)N2CCCC3(CCN(C(=O)c4c(C)noc4C)CC3)C2)cc1 | 6.8% | 
Clc1ccc([C@H](Cn2ccnc2)OCc2csc3c(Cl)cccc23)c(Cl)c1 |  | 0.251 µM (active)
CCCn1nnnc1-c1cccc(Cl)c1 |  | 5.01 µM (active)
O=c1[nH]c2[nH]c(=S)[nH]c(=S)c2[nH]1 |  | 0.631 µM (active)
CCOc1ccccc1/C=C(\C#N)C(N)=O | -18.7% [at 11.4 µM] | 
O=C(Cc1ccccc1)NC1CCN(S(=O)(=O)c2ccc(C(=O)O)cc2)CC1 | -16.9% | 
C[C@@](N)(Cc1c[nH]c2ccccc12)C(=O)O | 34.7% [at 11.4 µM] | 
COC(=O)c1cc(OC)c(OC)cc1NC(=S)N1CCCCC1 |  | 6.31 µM (active)
Cc1c(Cl)cccc1NC(=O)c1ccc(-n2ccnc2)nc1 |  | 0.0447 µM (active)
O=C(N/N=C/C1CCCCC1)c1ccccn1 | -9.73% | 
C/C(=C(/CCO)SSC[C@@H]1CCCO1)N(C=O)Cc1cnc(C)nc1N | -29% [at 25.6 µM] | 

Structure (SMILES) | activity, negative = inhibition | AC50
O=C(NCC(c1cccs1)N1CCOCC1)c1ccco1 (centres undefined) |  | 8.91 µM (active)
CCOC(=O)C1C(=O)C=C(c2ccc(C)cc2)CC1c1ccco1 (centres undefined) |  | 3.98 µM (active)
Cc1cccc(N(C)C(=S)Oc2ccc3ccccc3c2)c1 |  | 0.1 µM (active)
CC(C)Oc1ccc2ccccc2c1C=O |  | 10 µM (active)
COc1ccccc1CN1CC2(CCN(S(C)(=O)=O)CC2)C1 | 20.8% | 
COc1ccc2[nH]cc(CCNc3ncncc3-c3cccc(NS(C)(=O)=O)c3)c2c1 |  | 5.01 µM (active)
CCn1c2ccccc2c2cnc(N=CN(C)C)c(C#N)c21 |  | 28.2 µM (active)
CN(C)CC[C@@H](c1ccccc1)c1ccccn1 | 26.1% | 
CCC(CC)C(=O)Nc1ccc(C)c(O)c1 |  | 14.1 µM (active)
COc1ccc2cc3cc(C(=O)Nc4ccc5c(c4)OCO5)oc3nc2c1 |  | 7.08 µM (active)
Cn1c(CC(=O)Nc2ccc(Cl)c(Cl)c2)nnc1SCC(=O)N1CCN(c2ccccc2)CC1 |  | 14.1 µM (active)
Cc1ccc(C(=O)N/N=C\c2cccn2C)cn1 | 18.1% | 
CCOc1ccc(NC(=O)c2oc3ccccc3c2NC(=O)CC)cc1 |  | 2.24 µM (active)
Cc1ccc(S(=O)(=O)c2c(C)nn(C(C)(C)C)c2OC(=O)c2cccs2)cc1 |  | 1 µM (active)
COc1cccc2c1C(=N)c1c(O)c3c(c(O)c1C2=O)C[C@](O)(C(C)=O)C[C@@H]3O[C@H]1C[C@H](N)[C@@H](O)[C@H](C)O1 | -44.3% [at 11.4 µM] | 
CCC(=S)/C=C1\Sc2ccccc2N1CCCS(=O)(=O)O | 31% | 
CC1=C(C(=O)O)N2C(=O)C(NC(=O)c3ccn(C)n3)C2SC1 (centres undefined) |  | 25.1 µM (active)
Cc1c(NC(=S)/C=C2\N(C)c3ccccc3C2(C)C)c(=O)n(-c2ccccc2)n1C |  | 14.1 µM (active)
CN1CC[C@@]2(CCCN(C(=O)c3cccc(F)c3)C2)C1 | -21.2% | 
COc1cc(/C=C(\C#N)C(N)=O)cc(CSc2nc3ccccc3s2)c1O |  | 3.16 µM (active)
O=C1C2C3c4ccccc4C(c4ccccc43)C2C(=O)N1c1nc(-c2ccccc2)cs1 (centres undefined) |  | 1.78 µM (active)
S=C(Nc1ccc2c(c1)Cc1ccccc1-2)Nc1ccc2c(c1)Cc1ccccc1-2 | -8.36% [at 11.4 µM] | 
